Compound activity as filed in PubChem.
In the library only some 1.5% were active in any assay of this set; here they are far more common.
sPLA2-III inh: Blocks human group III sPLA2 activity | Q9NZ20 | QFRET BODIPY PC-A2 liposome hydrolysis, fluorescence | inhibition, % at 12.2 µM | 370,000 tested, 0.56% active;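 active = inhibition above mean plus 3 SD of compounds lying within the high and low control bounds, cut at about 19% in these data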;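 note: 0% = median of test compound wells and 100% = no enzyme DMSO wells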
Target sequence (Q9NZ20 whole entry, looked up): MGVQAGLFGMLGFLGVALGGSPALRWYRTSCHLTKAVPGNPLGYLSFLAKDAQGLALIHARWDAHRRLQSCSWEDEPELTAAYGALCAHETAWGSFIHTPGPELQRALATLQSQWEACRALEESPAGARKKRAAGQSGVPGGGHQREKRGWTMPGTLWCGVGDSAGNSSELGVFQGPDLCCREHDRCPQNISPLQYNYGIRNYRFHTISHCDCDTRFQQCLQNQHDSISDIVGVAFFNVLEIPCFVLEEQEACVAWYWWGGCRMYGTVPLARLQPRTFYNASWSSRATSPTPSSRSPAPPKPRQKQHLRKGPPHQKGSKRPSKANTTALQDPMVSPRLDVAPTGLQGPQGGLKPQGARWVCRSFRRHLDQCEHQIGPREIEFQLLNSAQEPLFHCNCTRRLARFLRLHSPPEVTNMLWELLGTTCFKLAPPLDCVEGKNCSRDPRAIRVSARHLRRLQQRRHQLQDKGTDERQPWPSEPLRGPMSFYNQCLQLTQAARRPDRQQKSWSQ
PLC-gamma1 inh: inhibitors of human phospholipase C gamma1. P19174. purified PLC-gamma1, fluorogenic substrate, fluorescence. inhibition, % at 12.2 µM. 370,000 tested, 0.84% active
DAGLB inh: diacylglycerol lipase beta (human) inhibition; Q8NCG7; HEK293T DAGLB membrane lysate, EnzChek fluorogenic substrate; inhibition, % at 5.17 µM; 340,000 tested, 0.059% active; in the data active = inhibition above about 34%;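 note: 0% = enzyme with vehicle and 100% = wells lacking enzyme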
PLCb3 inh: blocks human PLC-beta3 enzyme activity. AID 720704. 370,000 tested, 0.18% active. Q01970. Purified PLC-beta3, fluorogenic substrate, fluorescence. inhibition, % at 12.2 µM; in the data active = inhibition above about 11%;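 note: 0% = median of compound wells on plate and 100% = full blocker control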
PLCgamma1 ctr: counter-screen for PLC-beta3 inhibitors: inhibitors of human PLC-gamma1. shares compounds with PLC-gamma1 inh. purified PLC-gamma1, fluorogenic substrate, fluorescence. inhibition, % at 12.3 µM. 3,300 tested, 3.1% active. AID 743258
PLCb3 confirm: human PLC-beta3 inhibition, confirmation. purified PLC-beta3, fluorogenic substrate fluorescence. shares compounds with PLC-gamma1 inh. inhibition, % at 12.3 µM. 3,300 tested, 1% active; in the data active = inhibition above about 11%
An asterisk follows results filed as active; x = no result shown. Cut-off read from the data, not from the text of the source, unless noted: active = inhibition above about 9.5%; inactive = the rest.

SMILES	sPLA2-III inh	PLC-gamma1 inh	DAGLB inh	PLCb3 inh	PLCgamma1 ctr	PLCb3 confirm
O=C(COC(=O)c1ccccc1)NCC1CCCO1 (stereo not drawn)	2	4	0	2	x	x
O=C(O)C1CCCCN1C(=O)c1ccc(S(=O)(=O)N2CCCC2)cc1 (stereo not drawn)	12	9.7*	-1	1	-3	0
Cc1cc(C)n(-c2nc3c(c(=O)[nH]c(=O)n3C)n2C(C)C)n1	9	5	-5	14*	-6	-3
Cc1cc(C)nc(NCC(O)COc2ccccc2C)n1 (stereo not drawn)	-2	12*	0	9	-4	-2
CC1=C(C)CC(C(=O)Nc2nccs2)C(C(=O)O)C1 (stereo not drawn)	2	0	-3	-1	x	x
Cc1ccc(-c2csc3nc(-c4ccncc4)[nH]c(=O)c23)cc1	1	-85	0	-143	x	x
CCOC(=O)COc1nc2ccc(Br)cc2c(-c2ccccc2)c1C(C)=O	0	9.8*	-4	-3	-5	-4
COC(=O)N[C@H](C(=O)N[C@@H](Cc1ccccc1)[C@@H](O)CN(Cc1ccc(-c2ccccn2)cc1)NC(=O)[C@@H](NC(=O)OC)C(C)(C)C)C(C)(C)C	12	15*	x	11*	-6	-5
Cc1ccc(-c2nnn(CC(=O)Nc3ccccc3N3CCOCC3)n2)cc1	-27	11*	-8	5	-2	1
COc1cc(/C=C2/C(=O)N(c3ccc(C)c(C)c3)N=C2C)cc([N+](=O)[O-])c1O	-3	0	14	-3	x	x
COc1ccc(CCNC(=O)c2cccc(Br)c2)cc1OC	2	11*	4	2	-3	0
COc1ccc(CCNC(=O)c2c(N)[nH]c(C(=O)c3ccccc3)c2-c2ccc(N(C)C)cc2)cc1	4	-20	x	-31	x	x
Cc1c(Br)c(O)c(Br)c2sc(=O)oc12	10	9.9*	14	-10	-29	-35
COc1cc(F)c(S(=O)(=O)N2CCCN(S(=O)(=O)c3cccc(N)c3)CC2)c(F)c1	-10	-1	x	0	x	x
COc1ccc(C(=O)NCC2CCCN2S(=O)(=O)c2ccccc2)cc1OC (stereo not drawn)	-3	9.5*	1	-2	-3	0
COc1ccccc1NS(=O)(=O)c1cc(NC(=O)CNC(=O)c2ccccc2)ccc1C	-31	11*	1	4	-7	-4
c1csc(C(c2nnnn2C2CCCCC2)N2CCN(c3nc4ccccc4s3)CC2)c1 (stereo not drawn)	3	11*	0	6	-1	1
COC(=O)C[C@@H]1CC[C@@H]2[C@@H](COc3ccc(NC(=O)Nc4ccccc4)cc3C(=O)N2C)O1	-5	-1	x	1	x	x
Cc1ccc(N2C(=O)CC3(CCCC3)CC2=O)cc1	7	9	0	11*	1	2
CC(C)(C)N1Cc2nnn(Cc3ccccc3)c2-c2cc(N3CCCCC3)ccc2S1(=O)=O	-1	-15	x	-15	x	x
O=C(Cc1cccs1)NCc1ccccc1Br	12	12*	-3	6	-8	-6
COC(=O)c1ccc(NC(=O)CN(C)S(=O)(=O)c2ccc(OC)c(C)c2)cc1	-43	9.6*	-4	-1	-10	-4
CCn1c(SCC(=O)Nc2ccc(S(=O)(=O)Nc3cc(C)nc(C)n3)cc2)nc2sc(C)c(C)c2c1=O	-13	0	x	-3	x	x
CCN(CC)c1ccc(-c2nn3c(-c4ccccc4Cl)nnc3s2)cc1	-2	-173	x	-239	x	x
CC(C)c1ccc(NC(=O)c2cccc(NC3=NC4CS(=O)(=O)CC4S3)c2)cc1 (stereo not drawn)	-6	9.6*	1	0	2	-1
SMILES	sPLA2-III inh	PLC-gamma1 inh	DAGLB inh	PLCb3 inh	PLCgamma1 ctr	PLCb3 confirm
O=C(Nc1ccc(Br)c(C(F)(F)F)c1)[C@@H]1CC=C[C@@H]2CCN(CC3CC3)C(=O)[C@@H]21	3	1	x	3	x	x
CCOC(=O)/C(C#N)=C\c1cn(C)c2ccccc12	3	6	-6	4	x	x
COc1ccc(OCC(=O)NS(=O)(=O)c2ccc(Cl)cc2)cc1	-8	-3	0	-6	x	x
COCCSc1ccccc1C(=O)Nc1ccncc1	5	-1	-3	1	x	x
COC(=O)N1CCCC1c1cccc2[nH]cc(C)c12 (stereo not drawn)	-10	-7	x	-6	x	x
CCCC1CC(CSC(=N)N)OC1=O (stereo not drawn)	3	-1	-1	1	x	x
CCN(c1ccccc1)S(=O)(=O)c1ccc(OCc2c(C)noc2C)cc1	-18	2	-3	2	x	x
COC(=O)c1cn(-c2ccccc2)c(C)c1C(=O)OC	2	7	-2	12*	-1	-2
CCOC(=O)N1CCC(Nc2nc3ccccc3n3cnnc23)CC1	8	7	3	11*	-5	-4
COC(=O)C1=C(C)N(Cc2cccc(C(F)(F)F)c2)C(=NCc2ccccc2C(F)(F)F)NC1c1cccc(F)c1 (stereo not drawn)	-14	5	x	4	x	x
Fc1cnc(N2CCOCC2)nc1N1CCOCC1	3	-2	0	-2	x	x
Cc1ccc(S(=O)(=O)N2CCN(CC(=O)N/N=C\c3ccccn3)CC2)cc1	15	1	0	-5	x	x
CC(C)Oc1cccc(C(=O)NC(=S)Nc2ccc(Cl)c(C(=O)O)c2)c1	2	10*	2	-6	-9	-4
COc1ccc(C2=Nn3c(nnc3C3CCCCC3)SC2)cc1	-3	1	x	0	x	x
C[C@H]1[C@@H](O)CC[C@@]23CCCN2C(=O)CCC[C@@H]13	-1	-1	x	1	x	x
COc1ccc(S[C@]2(C(=O)N3CCCC3)CC(=O)N(P(=O)(OC)OC)[C@@H]2c2ccc(OC)cc2)cc1	5	5	x	0	x	x
COC(=O)[C@]12C[C@H](CC(=O)N3CCCCC3)C(=O)N(Cc3ccco3)C1=C[C@H](C(C)(C)C)O[C@@H]2C	-7	1	x	3	x	x
Cc1cccc(C(=O)N2CCN(c3ccc([N+](=O)[O-])c(NCc4ccco4)c3)CC2)c1	-17	9.5*	-2	-2	-2	-1
Cc1cc(C)cc(NC(=O)CCNC(=O)c2ccc([N+](=O)[O-])cc2)c1	-6	10*	-4	-3	-8	-6
CCOC(=O)/C(C#N)=C/c1c(OCC)n(CC)c2ccccc12	-2	10*	-8	-8	-10	-9
C=CCN1C(=O)[C@@H](CC(=O)N2CCCC2)[C@]2(C(=O)OC)CCCCC=C12	2	5	x	-21	x	x
Cc1nc(N2CCN(C(=O)C3CC3)CC2)c2c3c(sc2n1)CC(C)CC3 (stereo not drawn)	5	0	x	-1	x	x
O=C(COC(=O)c1ccc(Br)cc1)NCC1CCCO1 (stereo not drawn)	-2	5	-2	12*	6	0
O=C(c1cc2ccccc2oc1=O)N1CCCC1	6	15*	2	3	-6	-11
